About 79,000 compounds went through this panel and 15% of them were active in at least one assay; those are over-represented in the sample as a whole. The source made the active and inactive calls. No stated cut-off is given here; in the data, active means growth inhibition above about 70%; inactive means the rest.
What was measured:
[1] = NCI Yeast Anticancer Drug Screen. Data for the rad50 strain (AID 155);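 further: 0% = growth of vehicle-only cultures of the same strain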; conditions: S. cerevisiae rad50 strain growth inhibition, stronger effect = higher value
In short: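 Inhibition values express reduced yeast growth in compound-treated cultures relative to vehicle-treated controls.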

[2] = NCI Yeast Anticancer Drug Screen. Data for the mec2-1 strain (AID 157); conditions: S. cerevisiae mec2-1 strain, stronger effect = higher value
In short: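 Growth inhibition is read against vehicle-treated controls after compound exposure of the mec2-1 yeast strain, which is defective in DNA damage repair or cell cycle control.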

[3] = NCI Yeast Anticancer Drug Screen. Data for the sgs1 mgt1 strain (AID 161);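 further: 0% = growth of cultures given vehicle only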; conditions: S. cerevisiae sgs1 mgt1 strain, stronger effect = higher value
In short: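 Compounds are added to genetically altered yeast, and growth is compared with cultures given vehicle alone to give percent inhibition.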

[4] = NCI Yeast Anticancer Drug Screen. Data for the cln2 rad14 strain (AID 165);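 further: 0% = growth equal to vehicle treated cultures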; conditions: S. cerevisiae cln2 rad14 strain, stronger effect = higher value
In short: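 Growth inhibition, relative to vehicle-treated controls, is the read-out. The test organism is a yeast strain with defined genetic alterations, cln2 rad14.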

[5] = NCI Yeast Anticancer Drug Screen. Data for the bub3 strain (AID 167); conditions: S. cerevisiae bub3 mutant strain, stronger effect = higher value
In short: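 Steps: expose the mutant yeast strain to compound; grow alongside vehicle-treated cultures; measure growth; express inhibition against the vehicle cultures.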

[6] = NCI Yeast Anticancer Drug Screen. Data for the mlh1 rad18 strain (AID 175); conditions: S. cerevisiae mlh1 rad18 strain growth inhibition, stronger effect = higher value
In short: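 Cells of a genetically altered yeast strain, deficient in DNA damage repair, were treated with compound. Their growth was then compared with that of vehicle-treated cultures to give inhibition.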

[7] = at 5.0 µM (retest, dose inferred, filed as 0.5)
[8] = at 50.0 µM (retest, dose inferred, filed as 5.0)

Measured: growth inhibition

O=C(Nc1ccc2c(c1)Cc1cc([N+](=O)[O-])c(F)cc1-2)C(F)(F)F
inactive: [1]; [7] 13% | [1]; [8] 4% | [1]; at 50.0 µM 5.25% | [2]; [7] 1% | [2]; [8] 2% | [2]; at 50.0 µM 49.2% | [3]; [7] 3% | [3]; [8] -20% | [3]; at 50.0 µM 6.55% | [4]; [7] 0% | [4]; [8] 7% | [4]; at 50.0 µM -2.1% | [5]; [7] -3% | [5]; [8] 0% | [5]; at 50.0 µM -4.35% | [6]; [7] 3% | [6]; [8] 3% | [6]; at 50.0 µM 28.5%

c1ccc(-n2c3ccccc3c3ccccc32)cc1
inactive: [1]; [7] 4% | [1]; [8] 11% | [2]; [7] 4% | [2]; [8] 3% | [3]; [7] 1% | [3]; [8] 9% | [4]; [7] 1% | [4]; [8] -12% | [4]; at 50.0 µM 37.9% | [5]; [7] 5% | [5]; [8] 21% | [6]; [7] -1% | [6]; [8] 11%
active: [1]; at 50.0 µM 86.7% | [2]; at 50.0 µM 82.2% | [3]; at 50.0 µM 88.2% | [5]; at 50.0 µM 88.2% | [6]; at 50.0 µM 84.5%

CCc1c(O)sc2c(c1=O)C(=NCC(C)C)CC(C)(C)N2
inactive: [1]; [7] -5% | [1]; [8] 5% | [1]; at 50.0 µM 40.3% | [2]; [7] 15% | [2]; [8] 34% | [2]; at 50.0 µM 24.1% | [3]; [7] 9% | [3]; [8] -4% | [3]; at 50.0 µM 34.1% | [4]; [7] -14% | [4]; [8] -7% | [4]; at 50.0 µM 27.4% | [5]; [7] 2% | [5]; [8] 4% | [5]; at 50.0 µM 10.8% | [6]; [7] -12% | [6]; [8] -6% | [6]; at 50.0 µM 53.9%

CC12CC[C@@H](C(C)(C)O)C1[C@@H](O)CC1(C)C2CCC2[C@@]3(C)CC[C@H](O)C(C)(C)C3C(O)C[C@]21C (stereo not given in full)
active: [1]; [8] 98% | [1]; at 50.0 µM 90% | [2]; [8] 99% | [2]; at 50.0 µM 92.5% | [3]; [8] 98% | [3]; at 50.0 µM 92.3% | [4]; [8] 98% | [4]; at 50.0 µM 91.4% | [5]; [8] 98% | [5]; at 50.0 µM 91.8% | [6]; [8] 98% | [6]; at 50.0 µM 91.8%
inactive: [1]; [7] 17% | [2]; [7] 19% | [3]; [7] 9% | [4]; [7] 17% | [5]; [7] 15% | [6]; [7] 41%

COc1ccnc(-c2cc(OC)cc(/C(N)=N/O)n2)c1
active: [1]; at 50.0 µM 96.8% | [2]; [8] 83% | [2]; at 50.0 µM 93.1% | [3]; at 50.0 µM 96% | [4]; at 50.0 µM 93.8% | [5]; at 50.0 µM 88.7% | [6]; [8] 77% | [6]; at 50.0 µM 96.8%
inactive: [1]; [7] 2% | [1]; [8] 59% | [2]; [7] -4% | [3]; [7] -2% | [3]; [8] 63% | [4]; [7] -5% | [4]; [8] 62% | [5]; [7] -3% | [5]; [8] 54% | [6]; [7] -4%

Oc1cc(Br)ccc1/C=N/Nc1ccccn1
inactive: [1]; [7] -8% | [1]; [8] 46% | [1]; at 50.0 µM -38.4% | [2]; [7] -11% | [2]; [8] 60% | [2]; at 50.0 µM -13.6% | [3]; [7] -19% | [3]; [8] 6% | [3]; at 50.0 µM 15.6% | [4]; [7] -1% | [4]; [8] 53% | [4]; at 50.0 µM -21.8% | [5]; [7] 0% | [5]; [8] 46% | [5]; at 50.0 µM -3.4% | [6]; [7] -10% | [6]; [8] 27% | [6]; at 50.0 µM 1.05%

COC(=O)/C=C/c1c2ccccc2cc2ccccc12
inactive: [1]; [7] 11% | [1]; [8] 28% | [1]; at 50.0 µM 14.8% | [2]; [7] 13% | [2]; [8] 39% | [2]; at 50.0 µM 25.2% | [3]; [7] 18% | [3]; [8] 46% | [3]; at 50.0 µM 64.3% | [4]; [7] 8% | [4]; [8] 24% | [4]; at 50.0 µM 39.8% | [5]; [7] 9% | [5]; [8] 28% | [5]; at 50.0 µM 37% | [6]; [7] 6% | [6]; [8] 36%
active: [6]; at 50.0 µM 75.3%

NCCCC(=O)NC(Cc1cnc[nH]1)C(=O)O (stereo not given)
inactive: [1]; [7] 0% | [1]; [8] -5% | [1]; at 50.0 µM -1.3% | [2]; [7] -6% | [2]; [8] -4% | [2]; at 50.0 µM 29.4% | [3]; [7] 1% | [3]; [8] -11% | [3]; at 50.0 µM 11.8% | [4]; [7] 1% | [4]; [8] -2% | [4]; at 50.0 µM 32.5% | [5]; [7] -4% | [5]; [8] -1% | [5]; at 50.0 µM 2.75% | [6]; [7] -11% | [6]; [8] -37% | [6]; at 50.0 µM -6.45%

O=C(O)C1C(=O)OC2CCCCC21 (stereo not given)
inactive: [1]; [7] 0% | [1]; [8] -4% | [1]; at 50.0 µM 3.25% | [2]; [7] 1% | [2]; [8] 1% | [2]; at 50.0 µM -6.45% | [3]; [7] 1% | [3]; [8] 0% | [3]; at 50.0 µM 0.45% | [4]; [7] -3% | [4]; [8] 1% | [4]; at 50.0 µM 69.4% | [5]; [7] 0% | [5]; [8] -3% | [5]; at 50.0 µM -0.95% | [6]; [7] -2% | [6]; [8] -3% | [6]; at 50.0 µM -2.4%

CC(=O)c1ccc2c(c1)CC1(C2)Cc2ccccc2C1=O (stereo not given)
inactive: [1]; [7] -5% | [1]; [8] -16% | [1]; at 50.0 µM -2.15% | [2]; [7] -1% | [2]; [8] 0% | [2]; at 50.0 µM 1.15% | [3]; [7] 11% | [3]; [8] 24% | [3]; at 50.0 µM 7.8% | [4]; [7] 2% | [4]; [8] -13% | [4]; at 50.0 µM -10.6% | [5]; [7] 25% | [6]; [7] -4% | [6]; [8] -9% | [6]; at 50.0 µM 10%
active: [5]; [8] 84% | [5]; at 50.0 µM 84.3%

Reference: PubChem BioAssay (NCI)
